Hits are enriched below; roughly 2.7% of the tested compounds scored in any of these assays.
aDG glyco act: alpha-DG glycosylation activation | activation, % at 10 µM | 360,000 tested, 0.22% active | AID 624168 | Pro5-aDG cells, alpha-DG glycosylation AlphaScreen (IIH6); 0% Pro5, 100% B10-LARGE cell signal;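 active = activation of at least 8% versus controls, or a plate z-score of at least 8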;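 also: Pro5 are CHO cells carrying HIG-tagged alpha-DG that lacks glycosylation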
NadD block: blocks S. aureus nicotinate mononucleotide adenylyltransferase; purified NadD enzyme, colorimetric absorbance read-out; inhibition, % at 20 µM; 360,000 tested, 0.78% active; AID 602399; in the data active = inhibition above about 26%
MPTP block: permeability transition pore inhibition; inhibition, % at 10 µM; 360,000 tested, 1.4% active; isolated mouse mitochondria, Ca2+ swelling absorbance, 30 min;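 active = inhibition of 50% or more, scaled per plate between neutral and stimulator controls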
TAG inh: inhibitors of triacylglycerol accumulation | H9c2 cells, Nile Red lipid (TAG) fluorescence; cells loaded with 200 µM oleic acid | inhibition, % at 12.5 µM | 230,000 tested, 0.66% active;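 active = pattern-corrected inhibition of lipid staining of at least 50% with the nuclear-stain viability signal not falling by more than 50%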
A number is an active result.

Cc1cccc(CNc2ncnc3ccc(-c4ccoc4)cc23)c1 was read as aDG glyco act inactive, NadD block inactive, MPTP block inactive and TAG inh inactive.
Screening Cc1cccc(NC(=O)Nc2ccc(Cl)cc2)n1 returned aDG glyco act inactive, NadD block inactive and MPTP block inactive.
`CCOc1ccc(S(=O)(=O)NCc2cccnc2)cc1NC(=O)c1ccccc1` gave aDG glyco act inactive, NadD block inactive, MPTP block inactive and TAG inh inactive.
O=C(Nc1ccccc1)Nc1nnc(Cc2ccccc2F)s1 was read as aDG glyco act inactive, NadD block inactive, MPTP block inactive and TAG inh inactive.
CC(=NNc1nc2ccccc2s1)c1ccncn1 was read as aDG glyco act inactive, NadD block inactive, MPTP block inactive and TAG inh 63.7.
Screening Clc1cccc(-c2cc3nc4c(c(N5CCN(c6cnccn6)CC5)n3n2)CCCC4)c1 returned aDG glyco act inactive, NadD block inactive, MPTP block inactive and TAG inh 62.
C#CCOCCOCCOCCNc1nc(N2CCN(C(=O)CCCCCCCCCCNC(=O)[C@H](CO)n3cc(CCCSC)nn3)CC2)nc(N2CCN(C(=O)CCCCCCCCCCNC(=O)[C@H](CCCN=C(N)N)n3cc(C[C@@H](C)CC)nn3)CC2)n1 was read as aDG glyco act inactive, NadD block 62.3, MPTP block inactive and TAG inh inactive.
For COc1ccc(Cl)cc1C(Nc1cccnc1)c1ccc2cccnc2c1O (configuration not stated) the results were aDG glyco act inactive, NadD block 40.2, MPTP block inactive and TAG inh inactive.
For CN1C(=O)C(O)(CC(=O)c2ccccn2)c2cc(Br)ccc21 (configuration not stated) the results were aDG glyco act inactive, NadD block inactive, MPTP block inactive and TAG inh 52.9.
`O=C(CN1C(=O)C(=O)N(CCC2=CCCCC2)C1=O)Nc1ccc(F)cc1F` gave aDG glyco act inactive, NadD block inactive, MPTP block inactive and TAG inh inactive.
Screening CCN(CC)CCNc1ccc(C)c2sc3ccc(O)cc3c(=O)c12 returned aDG glyco act inactive, NadD block inactive, MPTP block inactive and TAG inh 59.3.
For COc1cccc(N=Nc2c(N)[nH]n3c(=O)cc(-c4ccccc4)nc23)c1 the results were aDG glyco act inactive, NadD block 41.9, MPTP block inactive and TAG inh inactive.
CNC(=O)C[C@H]1C(=O)N(c2ccccc2)C[C@@H]1CSC was read as aDG glyco act inactive, NadD block inactive, MPTP block inactive and TAG inh inactive.
For O=C(CSc1cccc[n+]1[O-])Nc1cc2c(cc1Cl)C(=O)c1ccccc1C2=O the results were aDG glyco act inactive, NadD block 34.1 and MPTP block inactive.
Screening CN(C)c1ccc(C=c2c3ccccc3n3c2cc(-c2ccc(Cl)cc2)[n+]3C)cc1 returned aDG glyco act inactive, NadD block 38.9, MPTP block inactive and TAG inh inactive.
CC(C)(CO)NCC(O)COc1ccc2c(c1)CCC2 (configuration not stated) was read as aDG glyco act inactive, NadD block inactive and MPTP block inactive.
Screening CC(=O)c1c(C)[nH]c(C(=O)OCC(=O)NCc2ccc(Cl)cc2)c1C returned aDG glyco act inactive, NadD block inactive, MPTP block inactive and TAG inh inactive.
`Cc1ccc2c(c1)N(CC(=O)Nc1ccccc1F)C(=O)C(C)O2` (configuration not stated) gave aDG glyco act inactive, NadD block inactive, MPTP block inactive and TAG inh inactive.
`Cc1ccc(-n2cccc2/C=C2/C(=N)N3C(=NC2=O)SN=C3S(C)(=O)=O)cc1` gave aDG glyco act inactive, NadD block inactive, MPTP block inactive and TAG inh inactive.
Screening COc1ccc(/C=N/NC(=O)c2nc(-c3ccccc3)n(-c3ccccc3)n2)c(O)c1 returned aDG glyco act inactive, NadD block 41, MPTP block inactive and TAG inh inactive.
Cc1ccc(C)c(NC(=O)COC(=O)c2ccc(S(=O)(=O)N3CCCC3)cc2)c1 was read as aDG glyco act inactive, NadD block inactive, MPTP block inactive and TAG inh inactive.
For CCOC(=O)Cc1csc(NC(=O)c2ccc(NC(C)=O)cc2)n1 the results were aDG glyco act inactive, NadD block inactive and MPTP block inactive.
`COC(=O)c1c(C(=O)OC)c(-c2cccc(F)c2)n2c1CS(=O)(=O)C2` gave aDG glyco act inactive, NadD block inactive and MPTP block inactive.
For Oc1cccc(C=Nc2cccc3ccccc23)c1O the results were aDG glyco act inactive, NadD block 45.5 and MPTP block inactive.
Cc1c(N2C(=O)/C(=C\c3cccc4ccccc34)SC2=S)c(=O)n(-c2ccccc2)n1C was read as aDG glyco act inactive, NadD block 42.1, MPTP block inactive and TAG inh inactive.
Screening COc1ccc(C(=O)c2ccccc2)c2c(O)ccc(C(=O)c3ccccc3)c12 returned aDG glyco act inactive, NadD block 31.3, MPTP block inactive and TAG inh inactive.
`CCN(CC)C(=O)C1CCCN(C(=O)c2cc(COc3ccc4ncccc4c3)on2)C1` (configuration not stated) gave aDG glyco act inactive, NadD block inactive and MPTP block inactive.
Screening CC(=O)NCCC(=O)Nc1ccc(C)c(F)c1 returned aDG glyco act inactive, NadD block inactive, MPTP block inactive and TAG inh inactive.
CN(C)CCOC1(Cc2ccc(F)cc2)CCC(C(C)(C)C)CC1 (configuration not stated) was read as aDG glyco act inactive, NadD block inactive, MPTP block inactive and TAG inh inactive.
Screening O=C(Nc1ccc(-c2nc3ncccc3o2)cc1)c1ccc(Br)o1 returned aDG glyco act inactive, NadD block inactive, MPTP block inactive and TAG inh 69.2.
Screening S=C(NCCc1ccc(Cl)cc1)NC1CCCCC1 returned aDG glyco act inactive, NadD block inactive, MPTP block inactive and TAG inh inactive.
`COc1cc(/C=C2\C(=N)N3N=C(N4CCOCC4)SC3=NC2=O)ccc1OC(=O)c1ccccc1` gave aDG glyco act inactive, NadD block 37.2, MPTP block inactive and TAG inh inactive.
